Data on 51 compounds can be found in PubChem BioAssay AID602481 (Broad Institute, 2012).

About 340 (0.094%) of roughly 360,000 compounds were called active. Cut-off read from the data, not from the text of the source: active = inhibition above about 40%; inconclusive = no clear call, values can overlap the other calls; inactive = below that. Only a selection was taken, and actives are over-represented in it overall.

This experiment relates to 7,8-diaminopelargonic acid synthase BioA (Mycobacterium tuberculosis). Briefly: M. tuberculosis BioA enzyme inhibitors, primary screen, biochemical, plate reader, single point, HTS (AID 602481). The note with it: purified M. tuberculosis BioA enzyme, at 9.99 µM, stronger effect = higher value.
`C[C@H](CO)N1C[C@H](C)[C@H](CN(C)CC2CCCC2)Oc2ncc(-c3ccc(F)cc3)cc2C1=O`: the inhibition (in general, the change of the read-out against control, counted positive when it falls) is -5.25% (inactive). The value for `C[C@@H]1CN([C@H](C)CO)C(=O)Cc2cc(NS(=O)(=O)c3ccc(F)cc3)ccc2O[C@@H]1CN(C)S(=O)(=O)c1ccc(F)cc1` was 4.14% (inactive).

Turning to `O=C(CN1CCOCC1)N1CCCCN2[C@H](CO)[C@H](c3ccc(Br)cc3)[C@H]2C1`, the inhibition is 4.49% (inactive). The value for `COc1cc(-c2n[nH]c(=S)n2Cc2ccccc2)cc(OC)c1OC` was 69.8% (active). Under `CCCNC(=O)N1C[C@H](C)[C@H](OC)CN(C)C(=O)c2cc(NC(=O)CC)ccc2OC[C@H]1C` stands 0.679% (inactive); under `CC(C)n1cnc2c(NCc3ccccc3)cc(OCC3CCN(C)CC3)cc21`, 5.28% (inactive).

In the case of `Cc1ccc(S(=O)(=O)N(C)C[C@@H]2Oc3c(NC(=O)NC(C)C)cccc3C(=O)N([C@H](C)CO)C[C@H]2C)cc1`, the inhibition was -1.17% (inactive). For `C[C@H]1CN([C@@H](C)CO)C(=O)CCCn2nncc2CO[C@H]1CN(C)Cc1cccc(C(=O)O)c1`, the inhibition was -5.89% (inactive). The value for `CC(=NNC(=O)c1ccncc1)c1ccc(Cl)c(Cl)c1` was -0.685% (inactive); that for `Cn1nccc1/C=N\NC(=O)c1ccc(Cl)cc1` was 69.1% (active); that for `C[C@@H]1CN([C@@H](C)CO)C(=O)c2cccc(NS(=O)(=O)c3ccc(F)cc3)c2O[C@H]1CN(C)S(=O)(=O)c1cccs1` was -1.23% (inactive).

As for `O=C(CSc1ncn[nH]1)Nc1ccnc2ccccc12`, the inhibition was 1.08% (inactive). Under `O=C(C[C@@H]1CC[C@@H]2[C@H](COC[C@@H](O)CN2S(=O)(=O)c2cccc(Cl)c2)O1)N1CCOCC1` stands 0.133% (inactive). In the case of `Cc1cc(=O)oc2c(C)c(OC(C)C(=O)NC3CCN(Cc4ccccc4)CC3)ccc12` (stereo unspecified), the inhibition is -3.72% (inactive).

For `CC(=O)c1ccc(N2CCN(CC(O)c3ccccc3)CC2)cc1` (stereo unspecified), the inhibition is 20.2% (inactive). The value for `C/C=C/c1cnc2c(c1)C(=O)N([C@H](C)CO)C[C@@H](C)[C@H](CN(C)Cc1cccc(C(=O)O)c1)O2` was 0.203% (inactive).

Take `Cc1c2cnn(CC(=O)NCc3ccccn3)c(=O)c2c(C)n1Cc1ccc(Cl)cc1`: the inhibition is 86.8% (active). Under `Cc1noc(C)c1NC(=O)Nc1cccc2c1O[C@H](CN(C)S(C)(=O)=O)[C@H](C)CN([C@H](C)CO)C2=O` stands 3.42% (inactive); under `CCc1c(C)nc(N2CCN(Cc3ccccc3)CC2)[nH]c1=O`, -0.075% (inactive). In the case of `CCCN1[C@H](C(=O)N2CCOCC2)[C@@H](CO)[C@@H]2Cn3c(ccc(/C=C/c4ccccc4)c3=O)[C@@H]21`, the inhibition was -3.1% (inactive). Under `CN(C)C(=O)C[C@H]1C[C@H]2c3cc(NC(=O)Nc4ccc(C(F)(F)F)cc4)ccc3O[C@H]2[C@@H](CO)O1` stands -0.072% (inactive); under `O=C(CSc1n[nH]c(-c2cccnc2)n1)Nc1ccnc2ccccc12`, 46% (active); under `O=C(Cn1ncc2c3ccccc3n(Cc3ccccc3)c2c1=O)NCc1ccccn1`, -3.36% (inactive). Under `O=C(c1ccncc1)N1CC[C@@H]2[C@H]1c1cc(Br)ccc1N[C@@H]2CO` stands 104% (active); under `O=C(C[C@@H]1C=C[C@@H](NC(=O)c2ccccn2)[C@@H](CO)O1)NCc1cc(F)cc(F)c1`, -2.07% (inactive); under `CCN1CCN(c2nc3c(c(=O)[nH]2)CCC3)CC1`, -4.22% (inactive).

As to `COc1ccc(S(=O)(=O)N(C)C[C@@H]2OCCCC[C@H](C)Oc3ccc(NC(=O)Nc4ccccc4)cc3C(=O)N([C@H](C)CO)C[C@H]2C)cc1`, the inhibition is -0.37% (inactive). The value for `O=C(Nc1cccc(Cl)c1)N1C[C@@H]2[C@H](c3ccccc31)[C@H](CO)N2Cc1ccncc1` was -5.5% (inactive). The value for `C[C@@H]1CN([C@@H](C)CO)C(=O)c2cccc(NC(=O)c3ccc(-c4nccs4)cc3)c2O[C@@H]1CN(C)S(=O)(=O)c1ccccc1` was -1.38% (inactive); that for `CN1[C@@H]2CN(C(=O)C3CCCCC3)c3ccccc3[C@@H]2[C@@H]1CO` was 5.87% (inactive); that for `O=C(Nc1ccc2c(c1)OCO2)N[C@H]1CC[C@H](CCNC(=O)C2CCC2)O[C@@H]1CO` was 5.56% (inactive). Under `C[C@@H]1CCCCO[C@@H](CN(C)C(=O)Nc2ccc3c(c2)OCO3)[C@H](C)CN([C@H](C)CO)C(=O)c2cc(NC(=O)CCCN(C)C)ccc2O1` stands 1.19% (inactive); under `C=C(C)CSc1nc(N)c2c3c(sc2n1)CCC3`, 54.5% (active); under `C[C@H](O)C#Cc1ccc([C@@H]2[C@@H](CO)N3CCCCN(C(=O)c4ccc(F)cc4)C[C@H]23)cc1`, 8.06% (inactive). As for `C[C@H](CO)N1C[C@H](C)[C@@H](CN(C)S(=O)(=O)c2cn(C)cn2)Oc2c(NC(=O)C3CC3)cccc2C1=O`, the inhibition is -1.33% (inactive).

For the compound `O=C(C[C@@H]1C[C@@H]2c3cc(NC(=O)C4CCC4)ccc3O[C@@H]2[C@@H](CO)O1)NCc1ccccc1`, the inhibition was -1.79% (inactive). Take `C[C@@H]1CN([C@H](C)CO)C(=O)c2cc(NC(=O)Nc3ccc(F)cc3)ccc2O[C@@H]1CN(C)Cc1ccc(Cl)c(Cl)c1`: the inhibition was -0.852% (inactive). Under `CO[C@H](CN(C)S(=O)(=O)c1ccc(Cl)cc1)[C@@H](C)CN(Cc1ccccc1Cl)[C@H](C)CO` stands -0.783% (inactive). Under `C[C@@H]1CCCCO[C@H](CN(C)C)[C@@H](C)CN([C@H](C)CO)C(=O)c2cc(N(C)C)ccc2O1` stands -0.059% (inactive). The value for `CN1C(=O)c2cc(NC(=O)c3ccc(F)c(F)c3)ccc2OC[C@H]2O[C@@H](CC(=O)N3CCCCC3)CC[C@H]21` was 4.19% (inactive); that for `Cc1ccc(Cn2c(C)c3cnn(CC(=O)NCCN4CCOCC4)c(=O)c3c2C)cc1` was 11.4% (inactive).

As to `C[C@@H]1CN([C@@H](C)CO)C(=O)c2cc(C#C[C@@H](C)O)cnc2O[C@H]1CN(C)CC1CCOCC1`, the inhibition was -0.205% (inactive). Consider `Cc1ccc(S(=O)(=O)N(C)C[C@@H]2Oc3c(NC(=O)C4CC4)cccc3C(=O)N([C@H](C)CO)C[C@H]2C)cc1`, for which the inhibition is -0.505% (inactive). Under `CC(C)NC(=O)N(C)C[C@@H]1Oc2ccc(NC(=O)C3CC3)cc2C(=O)N([C@@H](C)CO)C[C@H]1C` stands -0.507% (inactive); under `Cc1ccccc1S(=O)(=O)N1[C@H](C#N)[C@H](c2ccccc2)[C@@H]1CO`, -0.99% (inactive). The value for `O=C(c1cccnc1)N1CC[C@@H]2[C@@H](CO)Nc3ccc(-c4ccccc4)cc3[C@@H]21` was 18.1% (inactive); that for `Cc1cc(C(=O)Nc2cccc3c2O[C@@H](CN(C)Cc2ccc4c(c2)OCO4)[C@@H](C)CN([C@@H](C)CO)C3=O)n(C)n1` was -2.65% (inactive). With `Cc1ccccc1S(=O)(=O)N(C)C[C@@H]1OCc2ccccc2-c2c(n(C)c3ccccc23)C(=O)N([C@H](C)CO)C[C@H]1C`, the inhibition is -1.26% (inactive). Under `COCCNC(=O)C[C@H]1CC[C@@H]2[C@H](COc3ccc(NC(=O)Nc4cccc(F)c4)cc3C(=O)N2C)O1` stands 44.7% (active); under `COCC(=O)Nc1ccc2c(c1)OC[C@@H](C)N(Cc1ccccn1)C[C@H](C)[C@@H](OC)CN(C)C2=O`, -0.629% (inactive); under `CCC(=O)Nc1ccc2c(c1)C(=O)N(C)[C@@H]1CC[C@H](CC(=O)NCc3ccccc3)O[C@H]1CO2`, -0.647% (inactive).
